Screening results (PubChem)
In the library only some 12% were active in any assay of this set; here they are far more common.
USP28 block – inhibitors of human USP28 deubiquitinase | purified USP28, Ub-rhodamine cleavage fluorescence, 30 min | inhibition, % at 25 µM | actives 3% (n = 47,000) | AID 1645857, 2021
USP30 block – inhibitors of human USP30 deubiquitinase. AID 1645860, 2021. actives 5.3% (n = 47,000). inhibition, % at 25 µM. purified USP30, Ub-rhodamine cleavage fluorescence
USP17 block – inhibitors of human USP17 deubiquitinase | Ubiquitin carboxyl-terminal hydrolase 17-like protein 5 (Homo sapiens), A8MUK1 | purified USP17, Ub-rhodamine cleavage fluorescence, 3 h | inhibition, % at 50 µM | actives 6.5% (n = 47,000)
Target sequence (A8MUK1 whole entry, looked up): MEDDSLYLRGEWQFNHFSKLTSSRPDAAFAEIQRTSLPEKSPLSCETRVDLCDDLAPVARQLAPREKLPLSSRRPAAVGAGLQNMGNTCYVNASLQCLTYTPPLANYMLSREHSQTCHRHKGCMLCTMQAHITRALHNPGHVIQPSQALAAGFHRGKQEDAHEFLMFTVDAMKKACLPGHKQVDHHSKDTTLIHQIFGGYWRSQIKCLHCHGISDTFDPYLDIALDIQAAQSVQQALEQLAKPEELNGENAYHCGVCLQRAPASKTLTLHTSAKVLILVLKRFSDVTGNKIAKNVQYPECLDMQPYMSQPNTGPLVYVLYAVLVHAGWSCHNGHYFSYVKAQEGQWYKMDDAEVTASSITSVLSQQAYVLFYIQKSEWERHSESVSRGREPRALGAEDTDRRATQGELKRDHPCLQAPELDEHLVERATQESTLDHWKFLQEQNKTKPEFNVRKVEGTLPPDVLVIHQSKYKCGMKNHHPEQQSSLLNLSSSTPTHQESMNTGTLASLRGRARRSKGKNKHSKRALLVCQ
OTUD3 block – inhibitors of human OTUD3 deubiquitinase; OTU domain-containing protein 3 (Homo sapiens), Q5T2D3; purified OTUD3, Ub-rhodamine fluorescence, 2 h; inhibition, % at 25 µM; actives 0.7% (n = 47,000)
Of the large screens only hits and unclear results are named; the others gave an inactive call. Cut-off read from the data, not from the text of the source: active = inhibition above about 30%; inactive = the rest.

COc1cccc(CN2CC[C@@H]3CN(Cc4cccnc4)S(=O)(=O)[C@@H]3CC2)c1	none
O=C(CCc1ccccc1)Nc1cc(F)c2nc(N3CCOCC3)ccc2c1	none
Cc1cc(C(=O)NCc2ccc(C)o2)c2cccc(C)c2n1	none
Cn1c(=O)c2c(C(=O)Nc3ccc(Cl)cc3)cc(=O)n(C)c2n(C)c1=O	none
COc1cccc(NC(=O)CCc2c(C)nc3c(c2C)c(=O)n(C)c(=O)n3C)c1	USP28 block 37.1, USP30 block 35.0
Cc1ccc(NC(=O)Cn2nc3ccc(C(=O)NCc4ccccc4)cn3c2=O)cc1F	USP17 block 72
CCc1cc(=O)[nH]c(NC2CCN(S(=O)(=O)c3ccc(OC)cc3)CC2)n1	none
Cc1ccccc1C(=O)NCCn1cc(SCC(=O)N2CCOCC2)c2ccccc21	none
O=C(CNC(=O)c1cccc(F)c1)Nc1nc2ccccc2[nH]1	USP30 block 39, USP17 block 64
COc1ccccc1CNC(=O)c1cn(C)nc1S(=O)(=O)N1CCCCC1	none
COc1cccc(C(=O)COC(=O)c2cc(=O)[nH]c3ccccc23)c1	USP17 block 37
Cn1cc(CN2CC[C@H]3C[C@H](C(=O)Nc4cccnc4)O[C@@H]3C2)cn1	USP30 block 37.0 (no result: USP17 block)
O=C1C(O)=C(c2ccc(O)cc2)C(=O)C(O)=C1c1ccccc1	USP30 block 33, OTUD3 block 33
CCc1ccccc1N1CC(c2nnc(NC(=O)Cc3ccc(C)cc3)s2)CC1=O (centres undefined)	USP17 block 37
COc1ccc(C2CNCCN2Cc2scnc2C)cc1 (centres undefined)	none
Cc1ccc(C(=O)NCC2COCCO2)cc1NC(=O)c1nsc2ccccc12 (centres undefined)	none
CC(=O)N1CCCC(c2nnc3n2CCN(Cc2cccc(F)c2)CC3)C1 (centres undefined)	none
CN1C[C@@]23CN(C(=O)c4cnccn4)C[C@@H](C[C@@H]2S1(=O)=O)O3	USP30 block 32
Cc1cccc(OCCCn2c(CN(C)C(=O)c3ccco3)nc3ccccc32)c1	none
Cc1ccccc1CC(=O)NCC(=O)Nc1nc2ccccc2[nH]1	USP30 block 32, USP17 block 44
Cc1nc(Nc2cnccn2)cc(C2CCCN2Cc2cccnc2)n1 (centres undefined)	none
CCOc1ccc(NC(=O)CSc2nnc(-c3ccccn3)n2Cc2ccco2)cc1	none
O=C(Cn1c(=O)n(CC2CCC(C(=O)NCCc3ccccc3)CC2)c(=O)c2ccccc21)NCc1ccco1 (centres undefined)	none
Cc1cc(N2CCn3c(nc4ccccc43)C2)ccc1NS(C)(=O)=O	none
Cc1cccc(NC(=O)C(C)n2c(C)nc3onc(C)c3c2=O)c1 (centres undefined)	none
Cc1nn(CCCC(=O)Nc2ccccc2F)c(C)c1[N+](=O)[O-]	none
COc1cccc(NC(=O)N2CCN(C3=CC4=NC(C)CN4C=N3)CC2)c1 (centres undefined)	none
O=c1ncn(-c2cccc(Cl)n2)[nH]1	none
CC(C)CC(=O)N1CC(C(=O)Nc2ccc(F)cc2)C2(CCOCC2)C1 (centres undefined)	USP17 block 46
Cc1ccc(-c2nc(NC(=O)Nc3ccc(C(F)(F)F)cc3)sc2C)cc1Cl	USP17 block 33
Cc1cccc(CCN(C(=O)c2ccco2)C(C(=O)NC2CCCC2)c2ccc(N3CCOCC3)cc2)c1 (centres undefined)	none
COCCN1C[C@H]2N(c3ncccn3)CCC[C@@]2(C(=O)NCC2CC2)C1	none
CS(=O)(=O)c1ccc(NC(=O)C2CN(c3nc4c(F)cccc4s3)C2)cc1	USP17 block 55
COc1ccc(NC(=O)Cn2cnc3scc(-c4ccc(OC)cc4)c3c2=O)cc1	USP17 block 45
Cn1c(=O)c2c(nc3n(CCc4ccccc4)c(-c4ccccc4)cn23)n(C)c1=O	USP30 block 41
Cc1nn(-c2nncc(-c3ccccc3)n2)c2c1C(c1cccc(OC(C)C)c1)CC(=O)N2 (centres undefined)	none
COc1ccc(NC(=O)Cn2c(=O)n(Cc3ccco3)c(=O)c3ccc(C(=O)NC4CCCC4)cc32)cc1	none
Cc1cc(-c2cncnc2C2CCCN(C(=O)C3CC3)C2)on1 (centres undefined)	none
Cc1noc(Cl)c1CC(=O)N1CCCC1c1cnn(C)c1 (centres undefined)	none
Cc1cc(-c2cnc(N(C)C)nc2-c2ccc(CNC(=O)Cc3ccc(F)cc3)cc2)on1	USP17 block 63.5
CCOc1cc(C2C3=C(CC(C)(C)CC3=O)Nc3onc(C)c32)ccc1O (centres undefined)	USP30 block 45, USP17 block 51
Cc1cccc2nc(-c3cccnc3)c(NC3CCCC3)n12	USP28 block 43.4
O=C(Cn1c(=O)[nH]c2c(-c3ccccc3)c[nH]c2c1=O)NCc1ccco1	USP17 block 45 (no result: USP28 block, USP30 block)
COc1ccc(-n2nc(C)c3c2NC(=O)CC3C(=O)c2ccc3c(c2)OCCO3)cc1 (centres undefined)	none
Cc1ccsc1CCNC(=O)CCc1nnc2n(CCc3ccccc3)c(=O)c3ccccc3n12	none
Cc1ccc2[nH]cc(S(=O)(=O)c3ccc(C)c(F)c3)c(=O)c2c1	USP17 block 60
CCC(=O)Nc1nc2cc(NC(=O)Nc3cc(C)cc(C)c3)ccc2s1	USP30 block 48.2, OTUD3 block 30.5
Cc1ccc2c(=O)c(C(=O)Nc3ccc(F)cc3)cn(CC(=O)NC3CCCC3)c2n1	none (no result: USP17 block)
CC(OC(=O)CNS(=O)(=O)c1ccc2ccccc2c1)C(=O)Nc1ccc(Cl)cc1Cl (centres undefined)	USP30 block 45.9 (no result: USP17 block)
Cc1ccc(C)c(NC(=O)CCc2c(C)nn(-c3cc(N4CCOCC4)ncn3)c2C)c1	USP30 block 34.0
CCOC(=O)c1ccc(N2CCN(CC)CC2)c(NC(=O)/C=C/c2cccc([N+](=O)[O-])c2)c1	none
O=C(CCCC(=O)N(c1ccc2c(c1)OCCO2)C(C(=O)NC1CCCCC1)c1ccc(F)cc1)Nc1ccccn1 (centres undefined)	USP30 block 45, USP17 block 34
Cc1nc(CN2CCC3(CC2)OC(C(=O)N2CCOCC2)Cn2ccnc23)cs1 (centres undefined)	none
CC(=O)c1ccccc1NC(=O)c1ccc(S(=O)(=O)N(C)C)cc1	none
Cc1ccc(C(=O)NCC(=O)Nc2nc3ccccc3[nH]2)cc1	USP17 block 42
O=C(c1ccc(-n2cccn2)nc1)N1CCCC(c2ccn[nH]2)C1 (centres undefined)	none
COc1ccccc1-c1nc(C#N)c(N2CCN(C(=O)c3ccccc3)CC2)o1	USP30 block 47.0
O=C(NC1CCS(=O)(=O)C1)c1ccnc(Cc2cccc(F)c2)c1 (centres undefined)	none
O=[N+]([O-])c1cccc(-c2csc(-c3ccc4c(c3)OCO4)n2)c1	none
Cc1nc(Cn2cccc2C(=O)Nc2cccc(C)c2C)no1	none
CC(=O)N1CCN(c2oc(-c3ccc(COc4ccc(C)cc4)o3)nc2C#N)CC1	none
O=C(O)c1ccc(NC(=O)c2ccccc2Cl)c(NC(=O)c2ccccc2Cl)c1	none
Cc1cccc(CNC(=O)Cn2cc(-c3nnco3)c3ccccc32)c1	USP17 block 46
COc1cccc(Nc2nc(NCc3ccccc3)nc3c2cnn3C)c1	USP28 block 39.5
